Test results: article PMC13083723 (Patterns, 2026)
The whole screen tested about 5,400 compounds, of which about 190 (3.5%) showed an effect of 50% or more. The list comes from a sample in which strong results are over-represented; it also holds similar structures and randomly drawn compounds.

system: Vero-E6; test: primary screen, phospholipidosis by LipidTOX staining; higher = more effect of the substance; conditions: 10 µM
Summary of the method: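 Single-concentration screen at 10 μM, with DMSO 0.1 v/v % and amiodarone 10 μM as controls. Read-out is LipidTOX Red phospholipid staining, which tolerates aldehyde fixation, in Vero-E6 cells.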

In order of rising result_ITMP:
1. Fc1cc(F)c2c(c1)[C@H]1C=CC[C@H]1C(c1cccnc1)N2 (mixture of isomers)  -14.4%
2. O=C1OC2(c3cc(I)c([O-])c(I)c3Oc3c2cc(I)c([O-])c3I)c2c(Cl)c(Cl)c(Cl)c(Cl)c21  -9.57%
3. CC(=O)Nc1ccc(C(=O)NC(C)(C)C)cc1  -9.36%
4. CSCC[C@H](NC(=O)[C@H](CC(C)C)NC(=O)CNC(=O)[C@H](Cc1ccccc1)NC(=O)[C@H](Cc1ccccc1)NC(=O)[C@H](CCC(N)=O)NC(=O)[C@H](CCC(N)=O)NC(=O)[C@@H]1CCCN1C(=O)[C@H](CCCCN)NC(=O)[C@@H]1CCCN1C(=O)[C@@H](N)CCCNC(=N)N)C(N)=O  -6.88%
5. CC(C)(O)CC(=O)[O-]  -6.24%
6. O=C(O)[C@@H](S)[C@@H](S)C(=O)O  -5.93%
7. CCCC[N+]1(C)[C@@H]2C[C@@H](OC(=O)[C@H](CO)c3ccccc3)C[C@H]1[C@@H]1O[C@@H]12 (stereo partly shown)  -5.86%
8. OC[C@H]1O[C@@](CO)(O[C@H]2O[C@H](CO)[C@@H](O)[C@H](O)[C@H]2O)[C@@H](O)[C@@H]1O  -5.71%
9. O=C(CCn1cnc2c(O)ncnc21)Nc1ccc(C(=O)O)cc1  -5.54%
10. CC(=O)O[C@@]12CO[C@@H]1C[C@H](O)[C@@]1(C)C(=O)[C@H](O)C3=C(C)[C@@H](O)C[C@@](O)([C@@H](OC(=O)c4ccccc4)[C@H]21)C3(C)C  -5.35%
11. C[C@]12CC[C@H](O)CC1=CC[C@@H]1[C@@H]2CC[C@]2(C)C(c3cccnc3)=CC[C@@H]12  -5.26%
12. CCN(CC)C(C)C(=O)c1ccccc1 (stereo not shown)  -5.15%
13. O=C(Nc1ccccc1)Nc1ccc(-c2ccc(C(=O)[C@@H]3CCC[C@H]3C(=O)O)cc2)cc1 [R4A_0000400_001 / SPE_K28861668]  -3.95%
14. Cn1nccc1Nc1nccc(-c2ccn([C@H](CO)c3ccc(Cl)c(F)c3)c(=O)c2)n1 [R4A_0003897_001 / SPE_K86309810]  -3.82%
15. Cc1cccn2c(=O)c(/C=C(\C#N)c3nc4ccccc4s3)c(Oc3ccc(F)cc3)nc12  -3.48%
16. Cc1ccc(C(=O)c2ccc(CC(=O)[O-])n2C)cc1  -3.18%
17. O=S(=O)([O-])CCS  -2.99%
18. CC1(C)S[C@@H]2[C@H](NC(=O)[C@H](NC(=O)N3CCN(S(C)(=O)=O)C3=O)c3ccccc3)C(=O)N2[C@H]1C(=O)[O-]  -2.91%
19. Cc1ccccc1C(c1ccccc1C)N1C2CCC1CC(O)(c1ccccc1)C2 (stereo not shown)  -2.82%
20. Nc1ncnc2[nH]cnc12  -2.75%
21. CC(CC(C(N)=O)(c1ccccc1)c1ccccc1)N(C)C (stereo not shown)  -2.3%
22. Nc1c(CC(=O)[O-])cccc1C(=O)c1ccccc1  -2.23%
23. C[C@]12CC[C@H](O)C[C@H]1CC[C@@H]1[C@@H]2CC[C@]2(C)[C@@H](c3ccc(=O)oc3)C[C@H]3O[C@]132  -2.23%
24. C#C[C@]1(O)CC[C@H]2[C@@H]3CCC4=CC(=O)CC[C@@H]4C3CC[C@@]21CC (stereo partly shown)  -2.07%
25. CN1C/C=C/CCOc2cccc(c2)-c2ccnc(n2)Nc2cccc(c2)C1  -2.04%
26. COC(=O)/C=C/C(=O)N[C@@H]1CC[C@@]2(O)C3Cc4ccc(O)c5c4[C@@]2(CCN3CC2CC2)[C@H]1O5  -2%
27. Cc1cc2c(cc1CC(=O)c1sccc1S(=O)(=O)[N-]c1onc(C)c1Cl)OCO2  -1.86%
28. NC(Cc1c[nH]c2ccc(O)cc12)C(=O)O (stereo not shown)  -1.81%
29. CCC[C@@H]1C[C@@H](C(=O)N[C@@H]([C@H]2O[C@H](SC)[C@H](OP(=O)(O)O)[C@@H](O)[C@H]2O)[C@H](C)Cl)N(C)C1  -1.73%
30. O=C(Nc1ccccc1)Nc1ccc(-c2ccc(C(=O)[C@@H]3CCC[C@H]3C(=O)O)cc2)cc1 [R4A_0000400_001 / SPE_K81614372]  -1.59%
31. COc1cc2c(NC3CCN(C4CCCCC4)CC3)nc(N3CCCN(C(C)C)CC3)nc2cc1OCCCN1CCCCC1  -1.55%
32. CC1(C)S[C@@H]2C(N3C(=O)[C@@H](c4ccccc4)NC3(C)C)C(=O)N2[C@H]1C(=O)[O-] (stereo partly shown)  -1.52%
33. CC(N)Cc1c[nH]c2ccc(O)cc12 (stereo not shown)  -1.42%
34. O[C@@H]1[C@H](O)[C@@H](CCl)O[C@H]1n1cnc2c(NC3CC4CCC3C4)ncnc21 (mixture of isomers)  -1.27%
35. COc1cc2ncnc(Nc3ccc(F)c(Cl)c3)c2cc1OCCCN1CCOCC1  -1.05%
36. CCS(=O)c1nc(-c2cccc(OCc3ccccc3)c2)cc(C(F)(F)F)n1 (stereo not shown)  -1.04%
37. CC(O)(P(=O)([O-])O)P(=O)([O-])O  -0.98%
38. Cc1cccc(C)c1NC(=O)CN1CCCCCC1  -0.91%
39. CC1(C)C(/C=C/C=C/C=C/C=C2/N(CCCCS(=O)(=O)[O-])c3ccc4ccccc4c3C2(C)C)=[N+](CCCCS(=O)(=O)[O-])c2ccc3ccccc3c21  -0.75%
40. CCCCN(CCCC)CC(O)c1cc(Cl)cc2c1-c1ccc(Cl)cc1/C2=C/c1ccc(Cl)cc1 (stereo not shown)  -0.63%
41. c1cc(OCCN2CCCCC2)cc(-c2n[nH]c3ccc(-c4ncn[nH]4)cc23)c1  -0.52%
42. CC(=O)N[C@@H]1C[C@H](O)[C@@H](CO)O[C@H]1O[C@H]1[C@H](O)[C@@H](O)[C@H](O)O[C@@H]1C(=O)[O-]  -0.41%
43. Cc1noc(-c2ccc(-c3ccc(CC(=O)[O-])cc3)cc2)c1NC(=O)O[C@H](C)c1ccccc1  -0.34%
44. C1CCC(N/C(=N/C23CC4CC(CC(C4)C2)C3)N2CCOCC2)CC1  -0.26%
45. C[C@H](/C=C/[C@H](C)C(C)(C)O)[C@H]1CC[C@H]2/C(=C/C=C3C[C@@H](O)C[C@H](O)C3)CCC[C@]12C  -0.26%
46. C/C(=N\NC(=S)NNC(=S)Nc1ccccc1Cl)c1ccccn1  -0.18%
47. N[C@@H]1[C@H]2CN(c3nc4c(cc3F)c(=O)c(C(=O)O)cn4-c3ccc(F)cc3F)C[C@@H]12  0.39%
48. CC(C)[C@@H]1C(=O)N(S(C)(=O)=O)[C@@H]2CCN(C(=O)/C=C/CN3CCCCC3)[C@H]21  0.42%
49. O=C(/C=C/c1c(C(=O)[O-])[nH]c2cc(Cl)cc(Cl)c12)Nc1ccccc1  0.43%
50. CC(=O)Nc1ccc(NC(=S)NC(=O)c2ccc(C(C)(C)C)cc2)cc1  2.55%
51. Cn1cc(/C=C2/C(=O)Nc3cccnc32)c2ccccc21  2.75%
52. O=C1[C@@H]2[C@H]3CC[C@H](C3)[C@@H]2C(=O)N1C[C@@H]1CCCC[C@H]1CN1CCN(c2nsc3ccccc23)CC1  3.52%
53. C[C@@H]1CN(CC(=O)Nc2ccc3c(c2)Cc2cccc(-c4cc(=O)cc(N5CCOCC5)o4)c2S3)C[C@H](C)O1  4.24%
54. Cc1c(-c2ccc(-c3ccccc3F)cc2)nc2ccc(F)cc2c1C(=O)[O-]  5.08%
55. C[CH2][Hg][S]c1ccccc1C(=O)[O-]  6.82%
56. C[C@H]1[C@H](OC(=O)CCC(=O)O)O[C@@H]2O[C@@]3(C)CC[C@H]4[C@H](C)CC[C@@H]1[C@@]24OO3  7.77%
57. CCNC(=O)N1CCN(CCCC(c2ccc(F)cc2)c2ccc(F)cc2)CC1  8.88%
58. COc1cc2c(NC3CCN(C(C)C)CC3)nc(N3CCC(F)(F)CC3)nc2cc1OCCCN1CCCC1  8.94%
59. CCOC(=O)Nc1ccc2c(c1)N(C(=O)CCN(CC)CC)c1ccccc1S2  12%
60. CN(C)CCC(c1ccc(Cl)cc1)c1ccccn1 (stereo not shown) [R4A_0004036_001 / SPE_A04553218]  16%
61. CN1CCN(C(c2ccccc2)c2ccccc2)CC1  16.1%
62. C=C1C(=O)O[C@H]2[C@H]1CC/C(C)=C/CC[C@@]1(C)O[C@@H]21 [R4A_0002204_002 / SPE_K34851558]  16.6%
63. O=C([O-])C(=O)[O-].[NH-][C@@H]1CCCC[C@H]1[NH-].[Pt+4]  22.9%
64. COc1cc2c(N3CCN(C(=O)Nc4ccc(OC(C)C)cc4)CC3)ncnc2cc1OCCCN1CCCCC1  23%
65. CN1CCN(C(c2ccccc2)c2ccc(Cl)cc2)CC1 (stereo not shown)  44.4%
66. Cc1ccc2c(c1)c1c3n2CCNC3CCC1 (stereo not shown)  51.5%
67. Cc1cccc(C)c1NC(=O)CN1CCN(CCCC(c2ccc(F)cc2)c2ccc(F)cc2)CC1  52.6%
68. CC(N)Cc1c[nH]c2ccc(OCc3cccs3)cc12 (stereo not shown)  55.2%
69. CC(CN1c2ccccc2Sc2ccccc21)N(C)C (stereo not shown)  55.4%
70. COc1cccc(Nc2ncnn3ccc(CN4CC[C@@H](N)[C@H](O)C4)c23)c1  59%
71. COc1cc2c(NC3CCN(C(C)C)CC3)nc(C3CCCCC3)nc2cc1OCCCN1CCCC1  60.7%
72. CCN(CC)C(C)CN1c2ccccc2Sc2ccccc21 (stereo not shown)  63.9%
73. COc1cc(Nc2c(C#N)cnc3cc(OCCCN4CCN(C)CC4)c(OC)cc23)c(Cl)cc1Cl  68%
74. CCCCN(CCCC)CCC(O)c1cc2c(Cl)cc(Cl)cc2c2cc(C(F)(F)F)ccc12 (stereo not shown)  68.8%
75. CN(C)CCNc1nc2cc(O)ccc2c2c1C(=O)c1ccccc1-2  76.7%
76. C1=C/COCc2cc(ccc2OCCN2CCCC2)Nc2nccc(n2)-c2cccc(c2)COC/1  78.8%
77. CN1CCCN(C(c2ccccc2)c2ccc(Cl)cc2)CC1 (stereo not shown)  82.5%
78. c1cc2c(cc1C1CCCCC1)c1c3n2CCNC3CCC1 (stereo not shown)  84.2%
79. CN(C)CCCCC(=O)Nc1ccc(NC(=S)NC(=O)c2ccc(C(C)(C)C)cc2)cc1  147%
